Experimental data taken from PubChem BioAssay (NCI).
Compounds without any hit were thinned out: in the full panel of roughly 79,000, 15% have a hit. Rule as the data show it: active = growth inhibition above about 70%; inactive = the rest.

Assays:
[1] = NCI Yeast Anticancer Drug Screen. Data for the rad50 strain (AID 155);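 also: 0% = growth of vehicle-only cultures of the same strain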; details: S. cerevisiae rad50 strain growth inhibition; at 50.0 µM; active compounds read high
Outline: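 Compounds were tested on a yeast strain with an engineered DNA damage repair alteration; the reported value is growth inhibition normalised to vehicle treatment.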

[2] = NCI Yeast Anticancer Drug Screen. Data for the mec2-1 strain (AID 157); details: S. cerevisiae mec2-1 strain, at 50.0 µM, active compounds read high
Outline: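 Test agents were screened against the mec2-1 yeast strain, with defined DNA repair or cell cycle alteration. Growth was scored as inhibition against vehicle-only controls.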

[3] = NCI Yeast Anticancer Drug Screen. Data for the sgs1 mgt1 strain (AID 161);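 also: 0% = growth of cultures given vehicle only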; details: S. cerevisiae sgs1 mgt1 strain, at 50.0 µM, active compounds read high
Outline: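 Test agents were incubated with a DNA-repair-mutant yeast strain. Growth was then read and compared against vehicle-treated controls.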

[4] = NCI Yeast Anticancer Drug Screen. Data for the cln2 rad14 strain (AID 165);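 also: 0% = growth equal to vehicle treated cultures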; details: S. cerevisiae cln2 rad14 strain, at 50.0 µM, active compounds read high
Outline: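 Growth of compound-exposed yeast (cln2 rad14 genotype) measured and expressed as inhibition relative to vehicle.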

[5] = NCI Yeast Anticancer Drug Screen. Data for the bub3 strain (AID 167); details: S. cerevisiae bub3 mutant strain, at 50.0 µM, active compounds read high
Outline: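 Growth of a checkpoint-deficient yeast mutant is measured after compound exposure. Values represent inhibition relative to vehicle.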

[6] = NCI Yeast Anticancer Drug Screen. Data for the mlh1 rad18 strain (AID 175); details: S. cerevisiae mlh1 rad18 strain growth inhibition; at 50.0 µM; active compounds read high
Outline: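 In this whole-cell yeast screen, a strain with altered DNA damage repair is challenged with compound, and its growth is measured against matched vehicle-treated controls.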

Measured: growth inhibition

COc1cc(C2SCC(=O)N2c2ccc(-n3c(-c4ccccc4)nc4ccccc4c3=O)cc2)ccc1O (stereo not given)
inactive: [1] -12.6% | [2] -8.75% | [3] 10.7% | [4] -36.2% | [5] 3.3% | [6] 22%

O=[N+]([O-])c1ccc2nc(-c3ccccn3)c(-c3ccccn3)nc2c1
inactive: [1] 43.9% | [2] 18.4% | [3] 42.6% | [4] 18.1% | [5] 47.5% | [6] 41%

CCOc1cccc2c1N[S@@](=O)S2
inactive: [1] 4.85% | [2] -26.7% | [3] 11.5% | [4] 16.2% | [5] 7.8% | [6] 33.6%

CNC(=O)CC(=O)NC
inactive: [1] -20.4% | [2] -9.55% | [3] -16.9% | [4] 6.15% | [5] 8.2% | [6] -10.1%

CN(C)S(=O)(=O)N1CCCc2ccccc21
inactive: [1] 3.4% | [2] 8.8% | [3] 3.55% | [4] 7.1% | [5] 31.1% | [6] 11%

NC(=O)c1ccccn1
inactive: [1] 20.7% | [2] -5.45% | [3] 15% | [4] 18.3% | [5] 0.75% | [6] 28.4%

COCCN(C)C(c1ccccc1)C(O)c1ccccc1 (stereo not given)
inactive: [1] 4.8% | [2] -12.9% | [3] 4.3% | [4] -37% | [5] 4.95% | [6] 4.1%

CC[N+](C)(CC)CCOc1ccc(Cc2nc3c([nH]2)c(=O)n(C)c(=O)n3C)cc1
inactive: [1] 8.15% | [2] 5.9% | [3] 13.8% | [4] -4.4% | [5] -9.6% | [6] 19.6%

O=C(c1cccc(C(=O)N(c2ccccc2)c2ccccc2)n1)N(c1ccccc1)c1ccccc1
inactive: [1] -47.5% | [2] -11.2% | [3] -32.1% | [4] 15.6% | [5] -11.8% | [6] -1.8%

CC1CC(C#N)=C(NC#N)NC1=O (stereo not given)
inactive: [1] -0.5% | [2] 12.4% | [3] 19.2% | [4] 5.55% | [5] -0.75% | [6] 9.4%

C=C[C+](CCCC)C(=O)[O-]
inactive: [1] -20.2% | [2] -24.1% | [3] -11.1% | [4] -19.8% | [5] -12.8% | [6] -34.9%

OC1(CSc2ccccc2)CCCCC1
inactive: [1] 11.1% | [2] 22.2% | [3] 14.5% | [4] 1% | [5] -10.7% | [6] -33%

Cc1cc(C)c(C(=O)CCC(=O)O)c(C)c1
inactive: [1] 11.8% | [2] 7.8% | [3] 16.6% | [4] 17.9% | [5] -4.7% | [6] 16.6%

COC(=O)CNC(=O)C(Cc1ccc(OCc2ccccc2)cc1)NC(=O)OC(C)(C)C (stereo not given)
inactive: [1] 6.65% | [2] 11% | [3] 23.1% | [4] 2.25% | [5] -10.6% | [6] 26.6%

Nc1nc(=S)c2ncn(C3OC(COC(=O)c4ccc([N+](=O)[O-])cc4)C(OC(=O)c4ccc([N+](=O)[O-])cc4)C3OC(=O)c3ccc([N+](=O)[O-])cc3)c2[nH]1 (stereo not given)
inactive: [1] 3.35% | [2] 3.35% | [3] -2.65% | [4] -1.7% | [5] -5.65% | [6] 14.3%

CC1N=C(SCc2ccc(Cl)cc2)N2C(C)N=C(SCc3ccc(Cl)cc3)N12 (stereo not given)
inactive: [1] -12.7% | [2] -40% | [3] 5.8% | [4] 2.7% | [5] 5.6% | [6] -6.95%

N#CC(C#N)=CN1CCCC1
inactive: [1] -19.6% | [2] 9.4% | [3] -6.45% | [4] -12.3% | [5] -5.95% | [6] -1.7%

CC(C)C(N)(C(=O)O)c1ccccc1 (stereo not given)
inactive: [1] -19.7% | [2] -20.2% | [3] -51.5% | [4] -73.4% | [5] -14.9% | [6] -24.9%

CC(C)/C(Cl)=N\OC(=O)Nc1ccc(C#N)cc1
inactive: [1] -22.4% | [2] 52% | [3] 51.2% | [4] 11% | [5] 60.1% | [6] 41%

CC(=O)OCCn1c(=O)sc2ccccc21
inactive: [1] 3.1% | [2] 13.8% | [3] 3.2% | [4] -8.35% | [5] -10.7% | [6] -1.4%

CC(C)(C)n1c(=O)[nH]c(=O)n1C(C)(C)C
inactive: [1] 5.75% | [2] -18.4% | [3] -21.9% | [4] 1.9% | [5] -32.8% | [6] -22.2%

O=C1CN(N2CCOCC2)CC(=O)N2CCCCN12
inactive: [1] 20.9% | [2] 1.25% | [3] 13.9% | [4] 19.9% | [5] 10.4% | [6] 6.25%

Cc1cccc2c1CCC21OC(=O)c2c1ccc1ccccc21 (stereo not given)
inactive: [1] 10.9% | [2] 2.7% | [3] 6.3% | [4] 17.1% | [5] 15.2% | [6] 15.1%

CC(=O)/C(=C/N1CC(=O)NC1=S)C(=O)Nc1ccccc1
inactive: [1] -21.6% | [2] -23.2% | [3] -31.4% | [4] -0.35% | [5] -32.6% | [6] 2%

C/C(=N\N)c1cnc(N)nc1C
inactive: [1] -2.75% | [2] 5.4% | [3] 7.65% | [4] -6.3% | [5] -11.7% | [6] -12.8%

CC(CCc1nc2ccccc2[nH]1)c1nc2ccccc2[nH]1 (stereo not given)
inactive: [1] -18.6% | [2] 2.05% | [3] -0.8% | [4] 18.1% | [5] 14.8% | [6] 17.4%

Clc1ccccc1C(N1CCCCC1)C(Cl)(Cl)Cl (stereo not given)
inactive: [1] 26.6% | [2] 14.6% | [3] 12.8% | [4] 18% | [5] 3.85% | [6] 21.3%

CC(=O)Nc1c([N+](=O)[O-])cc(O)cc1[N+](=O)[O-]
inactive: [1] -17.9% | [2] -15.7% | [3] 12.3% | [4] -26.3% | [5] -16.9% | [6] -8.45%

O=C1CNC(=O)N1Nc1ccccc1
inactive: [1] -9.35% | [2] -2.55% | [3] -2.35% | [4] -26.6% | [5] 4% | [6] -5.3%

CCOC(=O)C(C)C(CCC#N)(C(=O)OCC)C(=O)OCC (stereo not given)
inactive: [1] -9.9% | [2] -24.1% | [3] -24% | [4] -0.35% | [5] -11.8% | [6] -9.3%

CN(C)c1nc2nccnc2c(=O)[nH]1
inactive: [1] 11.4% | [2] -1.75% | [3] -11.2% | [4] -52.5% | [5] 6.45% | [6] -14.3%

C[C@@]12CCC(=O)C=C1CC[C@H]1C2CC[C@]2(C)C1CC[C@H]2C(=O)COC(=O)CCC(=O)O (stereo not given in full)
inactive: [1] -1.85% | [2] -7.8% | [3] 21.1% | [4] -22.4% | [5] 2.55% | [6] -33.7%

O=C1CCC2CCC(=O)N12
inactive: [1] 1.25% | [2] -2.2% | [3] -10.3% | [4] 2.1% | [5] -11.2% | [6] 5.65%

COc1cc2c(cc1O)C1CC(CC3CCCCN31)OC(=O)/C=C\c1ccc(O)c-2c1 (stereo not given)
inactive: [1] -28.1% | [2] -48.3% | [3] -31.2% | [4] 20.8% | [5] -43.9% | [6] -54.2%

COc1cc(O)c(Cc2ccccc2O)c(O)c1C(=O)CCc1ccccc1
inactive: [1] -17.4% | [2] -34.5% | [3] -13.5% | [4] -5.65% | [5] -35.9% | [6] -7.9%

CC(=O)Nc1ccc(OCCCc2ccccc2)c([N+](=O)[O-])c1
inactive: [1] -7.2% | [2] 43.6% | [3] 23.5% | [4] -20.7% | [5] 20.4% | [6] -2.65%

COC(=O)C(C)OP(=O)(OC(C)C(=O)OC)OC(C)C(=O)OC (stereo not given)
inactive: [1] 0.4% | [2] -3.55% | [3] -4.75% | [4] -4.05% | [5] 15.1% | [6] 2.7%

CC(=O)Nc1ccc([N+](=O)[O-])cc1
inactive: [1] 30.9% | [2] -0.75% | [3] -5.3% | [4] 5.55% | [5] 14.7% | [6] 1%

Cc1ccc(F)c([N+](=O)[O-])c1
inactive: [1] -3.55% | [2] 7.1% | [3] -10.5% | [4] 0% | [5] -9.65% | [6] -6.5%

CC(=O)NCC(C)(C)C
inactive: [1] 2.15% | [2] 10.8% | [3] -12.7% | [4] -16.2% | [5] -32% | [6] -12.8%
